Results published in PubChem BioAssay (NCI).
Several values for one entry are separate records, joined by “and”; a condition that tells them apart may be missing. Equal values may be shown once. This is part of a sample that, as a whole, favours compounds with a hit. Of some 83,000 tested, about 20% had one in any assay.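 Step 1: grow cells in 96-well plates. Step 2: add test compound at a single concentration. Step 3: incubate 48 h. Step 4: record percent growth.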 Activity calls are given as the source filed them. How the source made its calls: active means growth percent below 10; inactive means the rest.

Legend:
Test in all cases: NCI-60 one-dose screen, 48 h (100 = growth as untreated, 0 = no growth, -100 = all killed)
Conditions in all cases: 10 µM unless noted
MOLT-4 leukemia = test system: MOLT-4 leukemia
SR leukemia = test system: SR leukemia
RPMI-8226 leukemia = test system: RPMI-8226 leukemia
OVCAR-8 ovarian = test system: OVCAR-8 ovarian
OVCAR-5 ovarian = test system: OVCAR-5 ovarian
OVCAR-4 ovarian = test system: OVCAR-4 ovarian
SK-OV-3 ovarian = test system: SK-OV-3 ovarian
IGROV1 ovarian = test system: IGROV1 ovarian
HS 578T breast = test system: HS 578T breast
NCI/ADR-RES ovarian = test system: NCI/ADR-RES ovarian
T-47D breast = test system: T-47D breast
MDA-MB-435 melanoma = test system: MDA-MB-435 melanoma
SW-620 colon = test system: SW-620 colon
MCF7 breast = test system: MCF7 breast
HCT-116 colon = test system: HCT-116 colon
KM12 colon = test system: KM12 colon
BT-549 breast = test system: BT-549 breast
HCC-2998 colon = test system: HCC-2998 colon
OVCAR-3 ovarian = test system: OVCAR-3 ovarian

Row | SMILES | growth (MOLT-4 leukemia) | growth (SR leukemia) | growth (RPMI-8226 leukemia) | growth (OVCAR-8 ovarian) | growth (OVCAR-5 ovarian) | growth (OVCAR-4 ovarian) | growth (SK-OV-3 ovarian) | growth (IGROV1 ovarian) | growth (HS 578T breast) | growth (NCI/ADR-RES ovarian) | growth (T-47D breast) | growth (MDA-MB-435 melanoma) | growth (SW-620 colon) | growth (MCF7 breast) | growth (HCT-116 colon) | growth (KM12 colon) | growth (BT-549 breast) | growth (HCC-2998 colon) | growth (OVCAR-3 ovarian)
1 | CCCCOC(N)=O | 96.8% (inactive) | 96.1% (inactive) | 114% (inactive) | 98% (inactive) | 110% (inactive) | 106% (inactive) | 100% (inactive) | 113% (inactive) | 110% (inactive) | 106% (inactive) | 102% (inactive) | 110% (inactive) | 113% (inactive) | 114% (inactive) | 98.4% (inactive) | 106% (inactive) | – | – | –
2 | O=C(O)C(O)c1ccc(Cl)cc1 (stereo not given) | 113% (inactive) | 102% (inactive) | 111% (inactive) and 92.1% (inactive) | 109% (inactive) and 103% (inactive) | 110% (inactive) | 102% (inactive) and 109% (inactive) | 101% (inactive) and 108% (inactive) | 110% (inactive) and 111% (inactive) | 102% (inactive) and 99.7% (inactive) | 106% (inactive) and 107% (inactive) | 93.1% (inactive) and 138% (inactive) | 105% (inactive) and 115% (inactive) | 107% (inactive) and 103% (inactive) | 97.1% (inactive) and 106% (inactive) | 93.7% (inactive) and 95.1% (inactive) | 108% (inactive) and 100% (inactive) | 101% (inactive) and 103% (inactive) | 98.3% (inactive) and 108% (inactive) | –
3 | COc1cc2c(c(OC)c1OC)-c1ccc(O)cc1[C@@H](NC(C)=O)CC2 | 34.5% (inactive) and -8.23% (active) | 15.1% (inactive) and -4.87% (active) | 25% (inactive) and -17.7% (active) | 15.7% (inactive) and 11.1% (inactive) | 33.2% (inactive) and 41.1% (inactive) | 19.3% (inactive) | 8.01% (active) and 6.47% (active) | -24.2% (active) and 8.32% (active) | 50.4% (inactive) and 29.5% (inactive) | 11.1% (inactive) and -2.64% (active) | 56.4% (inactive) and 64% (inactive) | -27.7% (active) and -47.4% (active) | – | 15.1% (inactive) and 6.46% (active) | 6.62% (active) and 4.98% (active) | -17.3% (active) and -32.3% (active) | 8.27% (active) | 11.5% (inactive) and 8.19% (active) | –
4 | CC1(C)CN=C(NN=C(/C=C/c2ccc(C(F)(F)F)cc2)/C=C/c2ccc(C(F)(F)F)cc2)NC1 | -59.1% (active) | -57% (active) | -26.8% (active) | -64% (active) | -87.5% (active) | -92.3% (active) | -7.65% (active) | 22% (inactive) | -38% (active) | -68.4% (active) | -86.1% (active) | -83.6% (active) | – | -99.5% (active) | -85.8% (active) | -86.8% (active) | -16.8% (active) | – | –
5 | Cc1cc[c-]cc1.Fc1c[c-]c(-c2ccccn2)c(F)c1.[Pt+2].c1ccc([PH+](c2ccccc2)c2ccccn2)cc1 | 26% (inactive) | 42.5% (inactive) | 15.9% (inactive) | 34% (inactive) | 63.9% (inactive) | – | 91.7% (inactive) | 53.2% (inactive) | 39.1% (inactive) | 88.2% (inactive) | 23.5% (inactive) | 39.3% (inactive) | 45.6% (inactive) | 38.9% (inactive) | 35% (inactive) | 52.4% (inactive) | 63.2% (inactive) | 83.2% (inactive) | 46.1% (inactive)
6 | Clc1ccc(COC(Cn2ccnc2)c2ccc(Cl)cc2Cl)c(Cl)c1 (stereo not given) | 41.5% (inactive) and 45.3% (inactive) | 65% (inactive) | 41.2% (inactive) and 54.6% (inactive) | 38.4% (inactive) | 64.5% (inactive) and -11.4% (active) | – | 79.7% (inactive) and 91% (inactive) | 38.3% (inactive) and 22.3% (inactive) | 74.3% (inactive) | 21.7% (inactive) and -21.9% (active) | 46.4% (inactive) and 36.5% (inactive) | 8.47% (active) and 20.5% (inactive) | 58.3% (inactive) and 62.2% (inactive) | 39.3% (inactive) and 35% (inactive) | 14.6% (inactive) and 16.1% (inactive) | 40.2% (inactive) and 43.2% (inactive) | 51.8% (inactive) and 40.9% (inactive) | – | 48.9% (inactive) and 64.2% (inactive)
7 | C/C(=C\c1ccn(-c2ccc(N)cc2F)n1)[C@@H]1C[C@@H]2O[C@]2(C)CCC[C@H](C)[C@H](O)[C@@H](C)C(=O)C(C)(C)[C@@H](O)CC(=O)O1 | 10.6% (inactive) | 13.8% (inactive) | 7.57% (active) | 18.7% (inactive) | 23.5% (inactive) | 61.1% (inactive) | 33.9% (inactive) | 34.8% (inactive) | -1.48% (active) | -11.9% (active) | 35.5% (inactive) | -30% (active) | 35.1% (inactive) | 16.7% (inactive) | – | 10.2% (inactive) | 19.7% (inactive) | -15% (active) | –
8 | COc1ccc(/C=C(/C)[N+](=O)[O-])cc1OC | 0.86% (active) and -1.19% (active) | -21.8% (active) and -5.49% (active) | -17.9% (active) and -7.74% (active) | 6.5% (active) | 91.4% (inactive) and 66.7% (inactive) | 32.7% (inactive) | 112% (inactive) and 108% (inactive) | 10.8% (inactive) and -20.9% (active) | – | 74.7% (inactive) and 3.26% (active) | 2.51% (active) and -36.5% (active) | 14.8% (inactive) and 8.73% (active) | -71.8% (active) and -74.3% (active) | -16.3% (active) and 4.76% (active) | – | 49% (inactive) and 37.1% (inactive) | 60.2% (inactive) | 35.9% (inactive) and 59.2% (inactive) | –
9 | Cc1cc(N(CCCl)CCCl)ccc1/C=N\NC(=O)c1cccnc1 | 49.6% (inactive) and 60.5% (inactive) | 23.4% (inactive) and 54.5% (inactive) | 85.7% (inactive) and 86.1% (inactive) | 88.4% (inactive) and 80.2% (inactive) | 33.9% (inactive) and 74% (inactive) | – | 74.2% (inactive) and 102% (inactive) | 79.9% (inactive) and 82.6% (inactive) | 98.3% (inactive) and 103% (inactive) | 81.6% (inactive) and 82.4% (inactive) | 57.5% (inactive) and 60.7% (inactive) | 91.3% (inactive) and 88.1% (inactive) | 91.4% (inactive) | 50.4% (inactive) and 59.7% (inactive) | 84% (inactive) and 79.2% (inactive) | 104% (inactive) and 95.1% (inactive) | 86% (inactive) and 78.8% (inactive) | 97.1% (inactive) and 102% (inactive) | 104% (inactive) and 101% (inactive)
10 | C[C@]12CCc3nc(-c4ccc(O)c(O)c4)sc3C1=CC[C@@H]1[C@@H]2CC[C@]2(C)C(=O)CC[C@@H]12 | 45.4% (inactive) | 39.3% (inactive) | 9.9% (active) | 29.9% (inactive) | 112% (inactive) | 67.1% (inactive) | 89.7% (inactive) | 38.6% (inactive) | 66.8% (inactive) | 73.7% (inactive) | 69% (inactive) | 71.3% (inactive) | 55.4% (inactive) | 48.4% (inactive) | – | 90.8% (inactive) | 58.1% (inactive) | 99.2% (inactive) | –
11 | CC[C@H](C)[C@H](NC(=O)c1ncccn1)C(=O)N(C)[C@H](C[C@@H](OC(C)=O)c1nc(C(=O)N[C@@H](Cc2ccccc2)C[C@H](C)C(=O)OC)cs1)C(C)C | 20.2% (inactive) | 14.7% (inactive) | 17.7% (inactive) | 22.8% (inactive) | 74.3% (inactive) | – | 44.1% (inactive) | 49.5% (inactive) | 18.3% (inactive) | 70.6% (inactive) | 52.6% (inactive) | -24.6% (active) | 25.8% (inactive) | 18.9% (inactive) | 2.48% (active) | 16.1% (inactive) | 5.49% (active) | 60.9% (inactive) | -18.4% (active)
12 | CC[C@H](C)[C@H](NC(=O)CN(C)C)C(=O)N(C)[C@H](C[C@@H](OC(C)=O)c1nc(C(=O)NC23CC(C(=O)OC)(C2)C3)cs1)C(C)C | 12.3% (inactive) | 17.8% (inactive) | 18.8% (inactive) | 19.1% (inactive) | 71.9% (inactive) | – | 32.6% (inactive) | 33% (inactive) | 31.9% (inactive) | 77.8% (inactive) | 50.4% (inactive) | -38.9% (active) | 30.9% (inactive) | 17.9% (inactive) | 4.85% (active) | 11.4% (inactive) | 14.2% (inactive) | 20.4% (inactive) | -47.2% (active)
13 | CN1C2CCC1[C@@H](COC(=O)c1ccccc1)[C@@H](O)C2 (stereo not given in full) | 97.8% (inactive) | 105% (inactive) | 77.7% (inactive) | 103% (inactive) | 106% (inactive) | 103% (inactive) | 107% (inactive) | – | 119% (inactive) | 110% (inactive) | 124% (inactive) | 121% (inactive) | 111% (inactive) | 97.3% (inactive) | 101% (inactive) | 103% (inactive) | 143% (inactive) | 105% (inactive) | –
14 | CN(C)c1ccc(C=C2C(=O)NC(=O)NC2=O)cc1 | 98.7% (inactive) | 107% (inactive) | 131% (inactive) | 98.5% (inactive) | 77.9% (inactive) | 116% (inactive) | 109% (inactive) | – | 91.7% (inactive) | 76.7% (inactive) | 76.1% (inactive) | 111% (inactive) | – | 100% (inactive) | 53.9% (inactive) | 98.9% (inactive) | – | – | 95.8% (inactive)
15 | COC(=O)C1=CO[C@@H](C)[C@@H]2CN3CCc4c([nH]c5cc(OC)ccc45)[C@@H]3C[C@H]12 | 94.8% (inactive) | 92.7% (inactive) | 94.3% (inactive) | 95.9% (inactive) | 95.6% (inactive) | 107% (inactive) | 100% (inactive) | – | 94.5% (inactive) | 93.8% (inactive) | 93.2% (inactive) | 107% (inactive) | 99.9% (inactive) | 91.1% (inactive) | 103% (inactive) | 109% (inactive) | 105% (inactive) | – | 100% (inactive)
